Results: ChEMBL document CHEMBL1961873, “Compounds: GSK PKIS; Assays: Nanosyn kinase panel” (2012)

Key:
[1] = biological target: Tyrosine-protein kinase SYK (Homo sapiens) (UniProt P43405); conditions: at 1 µM
[2] = biological target: T1, Tyrosine-protein kinase Tec (Homo sapiens) (UniProt P42680); conditions: at 0.1 µM
T1 sequence (whole entry): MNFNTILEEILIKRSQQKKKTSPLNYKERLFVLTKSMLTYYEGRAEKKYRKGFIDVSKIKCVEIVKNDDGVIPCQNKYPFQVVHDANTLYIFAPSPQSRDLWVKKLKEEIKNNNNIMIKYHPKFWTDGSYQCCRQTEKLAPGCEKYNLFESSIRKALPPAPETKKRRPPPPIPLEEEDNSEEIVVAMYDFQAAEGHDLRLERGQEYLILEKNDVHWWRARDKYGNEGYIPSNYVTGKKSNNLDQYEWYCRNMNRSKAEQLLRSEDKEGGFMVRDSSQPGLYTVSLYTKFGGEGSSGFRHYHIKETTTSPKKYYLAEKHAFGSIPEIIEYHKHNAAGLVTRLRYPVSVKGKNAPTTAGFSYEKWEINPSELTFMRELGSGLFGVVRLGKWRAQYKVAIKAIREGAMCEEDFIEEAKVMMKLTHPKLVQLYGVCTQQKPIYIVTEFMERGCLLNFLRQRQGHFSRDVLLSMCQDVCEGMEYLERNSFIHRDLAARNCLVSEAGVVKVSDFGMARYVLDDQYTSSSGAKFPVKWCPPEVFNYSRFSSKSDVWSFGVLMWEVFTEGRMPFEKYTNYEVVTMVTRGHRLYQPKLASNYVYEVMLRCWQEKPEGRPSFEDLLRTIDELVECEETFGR

[3] = biological target: T1, Tyrosine-protein kinase Tec (Homo sapiens); conditions: at 1 µM
[4] = biological target: Angiopoietin-1 receptor (Homo sapiens) (UniProt Q02763); conditions: at 0.1 µM
Sequence of Angiopoietin-1 receptor (Homo sapiens) (Q02763 whole entry): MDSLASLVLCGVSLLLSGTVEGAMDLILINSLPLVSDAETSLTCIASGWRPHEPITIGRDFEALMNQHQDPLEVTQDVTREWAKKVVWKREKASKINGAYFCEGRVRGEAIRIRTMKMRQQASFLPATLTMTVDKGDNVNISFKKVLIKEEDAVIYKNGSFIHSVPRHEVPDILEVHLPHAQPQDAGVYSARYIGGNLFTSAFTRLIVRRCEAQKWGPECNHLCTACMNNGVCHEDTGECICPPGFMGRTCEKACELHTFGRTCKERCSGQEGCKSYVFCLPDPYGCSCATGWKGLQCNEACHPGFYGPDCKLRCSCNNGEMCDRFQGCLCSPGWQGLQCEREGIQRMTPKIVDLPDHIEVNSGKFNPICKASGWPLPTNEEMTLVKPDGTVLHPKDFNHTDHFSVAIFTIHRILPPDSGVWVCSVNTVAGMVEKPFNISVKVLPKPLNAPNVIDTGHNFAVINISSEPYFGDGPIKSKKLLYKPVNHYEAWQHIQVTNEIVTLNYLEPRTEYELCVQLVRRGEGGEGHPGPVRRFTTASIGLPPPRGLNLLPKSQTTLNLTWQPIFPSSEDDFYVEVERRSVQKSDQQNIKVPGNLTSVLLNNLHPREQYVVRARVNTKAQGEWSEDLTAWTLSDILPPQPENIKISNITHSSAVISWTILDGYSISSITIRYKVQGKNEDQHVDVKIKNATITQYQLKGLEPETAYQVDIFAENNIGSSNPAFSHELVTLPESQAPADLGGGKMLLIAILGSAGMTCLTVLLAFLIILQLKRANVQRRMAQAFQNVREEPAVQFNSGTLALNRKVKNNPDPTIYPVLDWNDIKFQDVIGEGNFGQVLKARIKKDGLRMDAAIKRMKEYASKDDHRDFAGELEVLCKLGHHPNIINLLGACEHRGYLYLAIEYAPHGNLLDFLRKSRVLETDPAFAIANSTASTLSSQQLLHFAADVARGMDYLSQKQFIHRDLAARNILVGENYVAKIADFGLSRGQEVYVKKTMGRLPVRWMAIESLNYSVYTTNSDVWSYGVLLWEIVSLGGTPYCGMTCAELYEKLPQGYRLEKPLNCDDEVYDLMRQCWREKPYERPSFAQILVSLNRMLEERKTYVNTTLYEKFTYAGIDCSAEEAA

[5] = biological target: Angiopoietin-1 receptor (Homo sapiens) (UniProt Q02763); conditions: at 1 µM
[6] = biological target: T2, Non-receptor tyrosine-protein kinase TNK1 (Homo sapiens) (UniProt Q13470); conditions: at 0.1 µM
T2 sequence (whole entry): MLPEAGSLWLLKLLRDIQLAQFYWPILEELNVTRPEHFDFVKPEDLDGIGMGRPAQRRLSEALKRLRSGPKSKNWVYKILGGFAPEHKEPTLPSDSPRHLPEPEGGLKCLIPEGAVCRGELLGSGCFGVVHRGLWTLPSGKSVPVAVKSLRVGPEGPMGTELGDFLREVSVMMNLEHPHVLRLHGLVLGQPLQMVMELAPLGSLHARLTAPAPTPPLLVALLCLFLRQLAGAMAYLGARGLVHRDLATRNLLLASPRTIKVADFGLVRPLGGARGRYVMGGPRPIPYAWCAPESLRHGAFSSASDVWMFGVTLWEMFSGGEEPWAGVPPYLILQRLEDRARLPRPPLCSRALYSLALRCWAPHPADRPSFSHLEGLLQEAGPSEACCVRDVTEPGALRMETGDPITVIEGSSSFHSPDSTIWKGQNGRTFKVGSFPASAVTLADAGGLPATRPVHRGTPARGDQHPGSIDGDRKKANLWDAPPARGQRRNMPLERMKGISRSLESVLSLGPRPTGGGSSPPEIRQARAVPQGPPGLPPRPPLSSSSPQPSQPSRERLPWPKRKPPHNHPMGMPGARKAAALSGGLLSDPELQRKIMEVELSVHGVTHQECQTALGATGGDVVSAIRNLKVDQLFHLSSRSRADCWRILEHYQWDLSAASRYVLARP

[7] = biological target: T2, Non-receptor tyrosine-protein kinase TNK1 (Homo sapiens); conditions: at 1 µM
[8] = biological target: Activated CDC42 kinase 1 (Homo sapiens) (UniProt Q07912); conditions: at 0.1 µM
Sequence of Activated CDC42 kinase 1 (Homo sapiens) (Q07912 whole entry, looked up): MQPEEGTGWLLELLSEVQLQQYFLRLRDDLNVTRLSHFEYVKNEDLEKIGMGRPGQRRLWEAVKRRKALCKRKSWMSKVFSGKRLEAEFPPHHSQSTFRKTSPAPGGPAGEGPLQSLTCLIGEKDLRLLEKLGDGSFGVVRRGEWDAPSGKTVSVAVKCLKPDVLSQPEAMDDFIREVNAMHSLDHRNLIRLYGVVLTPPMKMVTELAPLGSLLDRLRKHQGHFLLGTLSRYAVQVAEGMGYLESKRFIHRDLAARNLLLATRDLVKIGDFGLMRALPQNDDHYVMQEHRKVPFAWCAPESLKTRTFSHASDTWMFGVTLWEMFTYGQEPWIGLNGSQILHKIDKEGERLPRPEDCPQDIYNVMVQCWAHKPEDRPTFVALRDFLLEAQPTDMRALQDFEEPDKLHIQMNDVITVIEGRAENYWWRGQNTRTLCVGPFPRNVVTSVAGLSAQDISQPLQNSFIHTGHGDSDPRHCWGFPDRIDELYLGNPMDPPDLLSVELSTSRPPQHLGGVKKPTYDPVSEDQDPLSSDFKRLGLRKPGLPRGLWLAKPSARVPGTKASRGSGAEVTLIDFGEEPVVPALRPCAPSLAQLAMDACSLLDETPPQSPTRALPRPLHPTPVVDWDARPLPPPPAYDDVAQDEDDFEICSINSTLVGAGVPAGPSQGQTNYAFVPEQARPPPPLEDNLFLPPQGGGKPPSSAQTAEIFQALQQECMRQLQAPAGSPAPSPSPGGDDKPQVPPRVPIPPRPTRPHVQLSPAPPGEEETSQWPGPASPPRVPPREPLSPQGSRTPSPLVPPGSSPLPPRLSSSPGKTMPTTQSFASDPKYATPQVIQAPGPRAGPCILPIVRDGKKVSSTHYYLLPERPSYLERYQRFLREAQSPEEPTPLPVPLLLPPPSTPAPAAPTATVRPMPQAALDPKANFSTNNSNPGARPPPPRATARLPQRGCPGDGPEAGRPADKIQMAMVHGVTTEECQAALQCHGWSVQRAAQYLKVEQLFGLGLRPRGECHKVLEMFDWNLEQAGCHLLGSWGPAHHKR

[9] = biological target: Activated CDC42 kinase 1 (Homo sapiens) (UniProt Q07912); conditions: at 1 µM
[10] = biological target: High affinity nerve growth factor receptor (Homo sapiens) (UniProt P04629); conditions: at 0.1 µM;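 also: each value is a mean of replicate percent inhibition readings against TRKA kinase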
Sequence of High affinity nerve growth factor receptor (Homo sapiens) (P04629 33-796 limits assumed): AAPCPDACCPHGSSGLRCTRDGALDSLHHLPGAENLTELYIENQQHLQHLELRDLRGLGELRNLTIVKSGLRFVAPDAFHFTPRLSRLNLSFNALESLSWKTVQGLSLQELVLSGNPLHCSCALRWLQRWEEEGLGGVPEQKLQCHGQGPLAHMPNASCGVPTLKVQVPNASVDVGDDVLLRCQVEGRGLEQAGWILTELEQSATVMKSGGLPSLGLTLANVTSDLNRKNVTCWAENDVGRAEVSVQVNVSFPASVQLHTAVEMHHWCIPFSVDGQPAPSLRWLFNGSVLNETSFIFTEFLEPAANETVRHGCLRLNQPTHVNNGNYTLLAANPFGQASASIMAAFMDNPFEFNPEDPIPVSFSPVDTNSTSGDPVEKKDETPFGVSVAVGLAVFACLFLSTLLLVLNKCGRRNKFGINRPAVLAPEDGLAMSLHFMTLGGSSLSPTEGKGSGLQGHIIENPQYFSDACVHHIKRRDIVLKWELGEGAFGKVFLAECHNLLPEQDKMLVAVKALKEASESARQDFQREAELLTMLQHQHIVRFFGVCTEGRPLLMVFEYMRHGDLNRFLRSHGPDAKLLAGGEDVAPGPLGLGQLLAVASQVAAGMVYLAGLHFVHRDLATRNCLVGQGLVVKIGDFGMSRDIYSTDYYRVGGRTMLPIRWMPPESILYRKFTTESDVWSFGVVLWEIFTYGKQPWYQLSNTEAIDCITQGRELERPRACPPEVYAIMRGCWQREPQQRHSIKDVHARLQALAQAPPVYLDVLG

SMILES	inhibition [1] [%]	inhibition [2] [%]	inhibition [3] [%]	inhibition [4] [%]	inhibition [5] [%]	inhibition [6] [%]	inhibition [7] [%]	inhibition [8] [%]	inhibition [9] [%]	inhibition [10] [%]
O=C1NC(=O)C(c2cccc(Cl)c2)=C1Nc1ccc(Cl)c(C(=O)O)c1	-0.32	3.38	2.84	1.75	4.22	0.16	11	0.78	0.5	0.94
COc1cc2ncn(-c3cc(OCc4ccccc4C(F)(F)F)c(C(C)=O)s3)c2cc1OC	-5.75	-0.08	5.16	1.54	8.41	0.64	23.6	1.52	3.29	2.3
CCc1ccc(Oc2nccc(-c3c(-c4ccc(F)cc4)ncn3C3CCNCC3)n2)cc1	2.45	6.67	4.84	3.66	4.41	1.24	0.88	1.41	2.2	4.16
O=C1Nc2ccc(I)cc2C1=Cc1cc(Br)c(O)c(Br)c1	1.56	7.04	3.72	4.71	5.55	22.7	84.5	0.67	3.22	2.97
COc1cccc(/C=N/Nc2ncnc3c2cnn3-c2cccc(OC)c2)c1	0.04	4.1	4.79	5.3	4.37	0.36	3.79	1.06	3.32	1.54
C#Cc1cccc(Nc2ncnc3ccc(OCCCCNCCS(C)(=O)=O)cc23)c1	0.39	5.96	9.84	5.13	12.5	2.31	20.9	2.03	7.01	2.95
Clc1ccc(CNc2nccc(-c3cnn4ncccc34)n2)cc1	1.6	3.07	7.34	0.58	4.03	2.4	14.8	0.35	3.23	1.42
O=C(Nc1ccc(Oc2ccc3[nH]c(NC(=O)c4ccccc4)nc3c2)cc1)Nc1cc(C(F)(F)F)ccc1F	-0.11	4.86	8.67	9.81	60.5	4.53	40	0.59	4.59	5.99
COc1cc(Nc2ncc3c(C)nc(-c4cccc(Oc5ccccc5)c4)n3n2)cc(OC)c1OC	0.13	2.22	5.31	1.33	3.09	4.56	23.8	0.46	1.9	2.69
C[C@@H](Oc1cc(-n2cnc3ccc(OC4CCN(C)CC4)cc32)sc1C(N)=O)c1ccccc1Cl	2.16	2.27	1.73	7.19	11.9	3.41	18.1	-0.17	1.13	2.29
COc1cc(Nc2ncc3c(C)nc(-c4cccc(C(F)(F)F)c4)n3n2)cc(OC)c1OC	-2.22	3.55	16.9	2.15	6.29	15.2	48.8	0.75	3.69	2.69
CCS(=O)(=O)c1ccc(OC)c(Nc2ncc(-c3ccccc3Cl)o2)c1	4.5	3.48	5.03	0.48	7.52	16.9	67.2	1.07	3.27	2.9
Fc1ccc(-c2c(-c3ccncc3)nc3n2CCS3)cc1	1.49	-1.67	-0.75	2.27	4.78	0.74	2.59	0.57	1.01	3.03
COc1cc(C)c(N(C)C(=O)CN(C)C)cc1Nc1nc(Nc2cccc(F)c2C(N)=O)c2cc[nH]c2n1	1.76	-0.85	1.07	0.26	2.24	1.97	6.22	0.62	0.64	1.62
CCc1nccc2c1nc(-c1nonc1N)n2CC	10.7	1.47	5.82	2.53	5.08	0.71	-5.44	-0.52	-0.83	
O=C(Nc1n[nH]c2cc(-c3ccccc3)ccc12)C1CC1	1.22	7.27	16.4	1.86	3.48	3.15	7.79	0.74	3.97	2.59
COc1cc(Nc2ncc(-c3ccccc3)o2)cc(OC)c1OC	-1.68	-2.02	4.55	0.66	5.14	4.15	28.4	0	0.48	3.35

SMILES	inhibition [1] [%]	inhibition [2] [%]	inhibition [3] [%]	inhibition [4] [%]	inhibition [5] [%]	inhibition [6] [%]	inhibition [7] [%]	inhibition [8] [%]	inhibition [9] [%]	inhibition [10] [%]
CN(c1ccc(NC(=O)Nc2c(Cl)cccc2Cl)cc1)c1ccnc(Nc2cccc(CS(C)(=O)=O)c2)n1	-9.25	10.1	21.4	64.2	72.1	59.8	84.1	1.13	4.21	49.7
Fc1ccc(-c2ncn(C3CCNCC3)c2-c2ccnc(Oc3ccc4c(c3)OCO4)n2)cc1	-5.42	2.04	5.37	7.45	12.3	3.93	7.31	1.16	1.77	1.21
COc1ccc2cc(-c3c(-c4ccncc4)nc(-c4ccc([S+](C)[O-])cc4C)n3C)ccc2c1 (centres undefined)	0.6	0.44	0.84	76.9	82.2	-3.02	12.5	-0.21	0.9	0.64
CN(C)CCCNc1nccc(-c2c(-c3ccc(F)cc3)nn3cc(C(F)(F)F)ccc23)n1	-0.03	-0.2	1.41	5.61	9.58	1.15	0.39	0.85	1.33	4.23
Fc1ccc(-c2ncn(C3CCNCC3)c2-c2ccnc(Oc3ccc(F)c(F)c3)n2)cc1	-2.3	-2.35	0.11	0.38	3.09	0.22	4.28	-0.47	-0.07	2.3
O=C1Nc2ccccc2/C1=C/Nc1ccc(-n2cncn2)cc1	-1.86	3.72	5.42	0.76	4.4	2.41	14	0.63	2.83	6.94
CCN(CC)Cc1ccc(Nc2nccc(-c3cnn4ncccc34)n2)cc1	-0.45	0.83	3.21	3.9	12.2	5.27	32	-0.16	3.2	2.7
COc1cc(N2CCN(C(C)C)CC2)ccc1Nc1nc(Nc2ccc(F)cc2C(=O)NC[C@@H](O)CO)c2cc[nH]c2n1	-2.57	1.33	1.93	2.59	6.08	14.7	60.5	3.26	9.35	3.81
O=C(Nc1n[nH]c2nc(-c3ccc(O)cc3)c(Br)cc12)C1CC1	0.18	6.51	14.4	5.98	26.2	4.45	20.4	1.69	3.9	4.06
NC(=O)c1cc(-c2ccc(F)cc2)cc(-c2ccncc2)c1N	1.28	2.88	5.71	4.39	3.08	3.42	7.48	0.31	-0.36	2.33
COc1ccc2cc(-c3c(-c4ccncc4)nc(-c4ccc(S(C)(=O)=O)cc4C)n3C)ccc2c1	0.26	4.38	5.26	75	78.7	4.94	29.3	0.74	3.77	3.75
COc1cc2ncn(-c3cc(OCc4cccs4)c(C(N)=O)s3)c2cc1OC	0.32	-0.38	2.67	4.44	27.3	10.4	53.9	3.84	9.04	-0.38
CN1CCN(CCCNc2nc3ccc(Oc4ccc(NC(=O)Nc5cc(C(F)(F)F)ccc5F)cc4)cc3[nH]2)CC1	0.86	0.68	5.07	9.94	53.8	-0.25	4.81	2.56	5.75	2.88
CCC(=O)Nc1ccc(C)c(-c2ccc(C(=O)NCC3CC3)cc2)c1	0.67	3.13	2.28	4.73	6.22	-0.12	6.35	0.66	1.34	2
CCS(=O)(=O)c1ccc(OC)c(Nc2ncc(-c3cccc(-c4ccccc4F)c3)o2)c1	1.23	2.94	12.7	3.06	19	14.1	61.8	1.02	7.85	6.39
O=C(NCC1CC1)c1ccc(-c2cccc(C(=O)NC3CC3)c2)cc1	-1.45	2.57	6.01	2.21	6.47	1.89	-2.48	0.86	1.39	4.07
Fc1ccc(-c2ncn(C3CCNCC3)c2-c2ccnc(Oc3ccc(Oc4ccccc4)cc3)n2)cc1	3.37	7.61	3.11	3.79	4.32	2.72	0.92	0.73	1.8	3.4
